PubChem BioAssay (NCI)
About 79,000 compounds went through this panel and 15% of them were active in at least one assay; those are over-represented in the sample as a whole. Values without a mark were called inactive. Active and inactive are the calls of the source. No stated cut-off is given here; in the data, active means growth inhibition above about 70%; inactive means the rest.

What was measured:
[1] = NCI Yeast Anticancer Drug Screen. Data for the rad50 strain (AID 155);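 further: 0% = growth of vehicle-only cultures of the same strain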; conditions: S. cerevisiae rad50 strain growth inhibition, active compounds read high
How it was run: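 Readout: growth inhibition relative to vehicle-treated cultures. Compound exposure was carried out in a genetically defined yeast strain deficient in DNA damage repair.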

[2] = NCI Yeast Anticancer Drug Screen. Data for the mec2-1 strain (AID 157); conditions: S. cerevisiae mec2-1 strain, active compounds read high
How it was run: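 Strain: mec2-1 (DNA repair/cell cycle alteration). Compound exposure, then growth measured; inhibition expressed relative to vehicle.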

[3] = NCI Yeast Anticancer Drug Screen. Data for the sgs1 mgt1 strain (AID 161);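 further: 0% = growth of cultures given vehicle only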; conditions: S. cerevisiae sgs1 mgt1 strain, active compounds read high
How it was run: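 Read-out: growth inhibition vs vehicle controls. Cells: mutant yeast strain deficient in DNA damage repair.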

[4] = NCI Yeast Anticancer Drug Screen. Data for the cln2 rad14 strain (AID 165);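 further: 0% = growth equal to vehicle treated cultures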; conditions: S. cerevisiae cln2 rad14 strain, active compounds read high
How it was run: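 Compounds are applied to the cln2 rad14 yeast strain, and growth is then compared with that of vehicle-treated cultures to give inhibition.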

[5] = NCI Yeast Anticancer Drug Screen. Data for the bub3 strain (AID 167); conditions: S. cerevisiae bub3 mutant strain, active compounds read high
How it was run: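 Readout: yeast growth inhibition, expressed relative to vehicle-only wells. The test organism is a mutant strain from a panel with lesions in DNA repair or checkpoint genes.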

[6] = NCI Yeast Anticancer Drug Screen. Data for the mlh1 rad18 strain (AID 175); conditions: S. cerevisiae mlh1 rad18 strain growth inhibition, active compounds read high
How it was run: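 Read-out is yeast growth inhibition, calculated against vehicle-only controls. The compound was applied to a strain engineered with DNA damage repair alterations.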

[7] = at 5.0 µM (retest, dose inferred, filed as 0.5)
[8] = at 50.0 µM (retest, dose inferred, filed as 5.0)

| Structure (SMILES) | growth inhibition [1, 7] [%] | growth inhibition [1, 8] | growth inhibition ([1]; at 50.0 µM) | growth inhibition [2, 7] [%] | growth inhibition [2, 8] | growth inhibition ([2]; at 50.0 µM) | growth inhibition [3, 7] [%] | growth inhibition [3, 8] | growth inhibition ([3]; at 50.0 µM) | growth inhibition [4, 7] [%] | growth inhibition [4, 8] | growth inhibition ([4]; at 50.0 µM) | growth inhibition [5, 7] [%] | growth inhibition [5, 8] | growth inhibition ([5]; at 50.0 µM) | growth inhibition [6, 7] [%] | growth inhibition [6, 8] | growth inhibition ([6]; at 50.0 µM) |
| --- | --- | --- | --- | --- | --- | --- | --- | --- | --- | --- | --- | --- | --- | --- | --- | --- | --- | --- |
| N#Cc1c(-c2ccc(Cl)c(Cl)c2)c(-c2ccc(Cl)c(Cl)c2)nn(CC(=O)O)c1=O | -2 | 98% (active) | 38.1% | -2 | 100% (active) | 46.6% | 2 | 98% (active) | 50.7% | -3 | 99% (active) | 14.3% | -3 | 99% (active) | 34.2% | 0 | 99% (active) | 69.1% |
| CCCCCCCCC/C=C1\CCC(CN(C)C)C1=O (configuration not stated) | -26 | 88% (active) | 89.4% (active) | -36 | 98% (active) | 93% (active) | -28 | 91% (active) | 90.8% (active) | -6 | 96% (active) | 89.6% (active) | -24 | 97% (active) | 89.5% (active) | -27 | 97% (active) | 88.8% (active) |
| Cc1ccc(S(=O)(=O)OCC(C)(C)C)cc1 | -152 | -169% | 8.4% | -48 | -59% | 2.05% | -63 | -69% | -2.7% | -61 | -83% | -29.6% | -57 | 5% | 86.8% (active) | -125 | -127% | 14.5% |
| COc1ccccc1NC(=S)N/N=C(/C)c1ccccn1 | 22 | 78% (active) | -30.1% | 22 | 66% | -8.7% | 34 | 61% | 18.4% | 32 | 56% | -3.95% | 54 | 77% (active) | 13.5% | 13 | 64% | -2.3% |
| COc1cccc(/C=C/C(C)=O)c1OC | 2 | 35% | 76% (active) | 4 | 8% | 13.9% | -1 | 3% | 24.5% | -4 | 4% | 21.9% | -2 | -1% | 5.2% | -4 | 7% | 37.5% |
| CCc1c(C)[nH]c(-c2csc(N)n2)c1C | -1 | 93% (active) | -4.25% | 1 | 95% (active) | 83.9% (active) | -1 | 94% (active) | 2.8% | 1 | 93% (active) | 31.7% | 4 | 92% (active) | 67.8% | 2 | 93% (active) | 56.8% |
| [Ce+3].[Cl-].[O-]/N=C(\c1ccccc1)c1ccccn1.[O-]/N=C(\c1ccccc1)c1ccccn1.[O-]/N=C(\c1ccccc1)c1ccccn1 | 36 | 66% | 85.5% (active) | 28 | 76% (active) | 85.4% (active) | 32 | 75% (active) | 85.8% (active) | 29 | 32% | 76.7% (active) | 41 | 95% (active) | 88.3% (active) | 39 | 91% (active) | 86.2% (active) |
| c1ccc(-c2ccc(-c3cnc(-c4ccc(-c5ccccc5)cc4)o3)cc2)cc1 | 4 | 30% | 90.2% (active) | 3 | 46% | 53.4% | 1 | 66% | 93% (active) | -1 | 42% | 41.1% | 8 | 31% | 93.2% (active) | -6 | 64% | 92.8% (active) |
| Fc1cccc(NC(=S)SCc2ccco2)c1 | 9 | 84% (active) | 97.7% (active) | -1 | 93% (active) | 84.2% (active) | 2 | 80% (active) | 96% (active) | -2 | 45% | 61.2% | -11 | 61% | 82% (active) | -1 | 89% (active) | 97.2% (active) |
